Assay results taken from PubChem BioAssay (NCI).
The panel holds about 79,000 compounds, 15% with a hit somewhere; the sample as a whole holds those more often. Values without a mark were called inactive. The source made the active and inactive calls. Cut-off read from the data, not from the text of the source: active = growth inhibition above about 70%; inactive = the rest.

Experiments:
[1] = NCI Yeast Anticancer Drug Screen. Data for the rad50 strain (AID 155);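 note: 0% = growth of vehicle-only cultures of the same strain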; conditions: S. cerevisiae rad50 strain growth inhibition, stronger effect = higher value
In short: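 Genetically altered yeast (DNA repair pathway); compound treatment; growth inhibition vs vehicle ctrl.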

[2] = NCI Yeast Anticancer Drug Screen. Data for the mec2-1 strain (AID 157); conditions: S. cerevisiae mec2-1 strain, stronger effect = higher value
In short: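 Readout is yeast growth inhibition, normalised to vehicle-treated controls, in the mec2-1 strain exposed to compound.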

[3] = NCI Yeast Anticancer Drug Screen. Data for the sgs1 mgt1 strain (AID 161);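 note: 0% = growth of cultures given vehicle only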; conditions: S. cerevisiae sgs1 mgt1 strain, stronger effect = higher value
In short: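 Yeast cells carrying a defined DNA-repair defect were exposed to test compounds. Growth inhibition was measured relative to vehicle-treated controls.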

[4] = NCI Yeast Anticancer Drug Screen. Data for the cln2 rad14 strain (AID 165);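 note: 0% = growth equal to vehicle treated cultures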; conditions: S. cerevisiae cln2 rad14 strain, stronger effect = higher value
In short: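 Relative to vehicle controls, growth inhibition of compound-treated cln2 rad14 yeast was recorded.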

[5] = NCI Yeast Anticancer Drug Screen. Data for the bub3 strain (AID 167); conditions: S. cerevisiae bub3 mutant strain, stronger effect = higher value
In short: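 Yeast carrying a defined mutation is treated with each compound, and growth is compared with that of vehicle-exposed cells to give inhibition.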

[6] = NCI Yeast Anticancer Drug Screen. Data for the mlh1 rad18 strain (AID 175); conditions: S. cerevisiae mlh1 rad18 strain growth inhibition, stronger effect = higher value
In short: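 Test agents were incubated with a yeast strain of defined genotype (DNA damage repair defect). Inhibition of growth was derived by comparison with vehicle-exposed cultures.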

[7] = at 5.0 µM (retest, dose inferred, filed as 0.5)
[8] = at 50.0 µM (retest, dose inferred, filed as 5.0)

SMILES	growth inhibition [1, 7]	growth inhibition [1, 8]	growth inhibition ([1]; at 50.0 µM)	growth inhibition [2, 7]	growth inhibition [2, 8]	growth inhibition ([2]; at 50.0 µM)	growth inhibition [3, 7]	growth inhibition [3, 8]	growth inhibition ([3]; at 50.0 µM)	growth inhibition [4, 7]	growth inhibition [4, 8]	growth inhibition ([4]; at 50.0 µM)	growth inhibition [5, 7]	growth inhibition [5, 8]	growth inhibition ([5]; at 50.0 µM)	growth inhibition [6, 7]	growth inhibition [6, 8]	growth inhibition ([6]; at 50.0 µM)
CC1SC2(C(=O)Nc3ccc([N+](=O)[O-])cc32)N(c2ccc(Cl)cc2)C1=O (configuration not stated)	7%	97% (active)	95.6% (active)	-2%	97% (active)	95.7% (active)	-1%	98% (active)	79.2% (active)	-1%	97% (active)	81.7% (active)	12%	98% (active)	96.2% (active)	6%	98% (active)	93.5% (active)
CCc1cccc(C)c1NC(=O)C(=O)CC(=O)c1ccccc1Cl	0%	-1%	72% (active)	-1%	3%	24.7%	-4%	0%	43.8%	-6%	5%	-12.6%	-2%	-2%	24.4%	-8%	0%	31.1%
COc1ccc(/C=N/NS(=O)(=O)c2ccccc2)cc1	0%	-2%	99.1% (active)	-2%	4%	99.3% (active)	0%	3%	99% (active)	-10%	-7%	98% (active)	2%	11%	99.2% (active)	-2%	7%	99% (active)
O=C(N/N=C/c1ccccc1[O-])c1ccccc1O.O=C(N/N=C/c1ccccc1[O-])c1ccccc1O.[Mn+2]	48%	99% (active)	99.2% (active)	39%	98% (active)	99.8% (active)	63%	100% (active)	97.7% (active)	28%	99% (active)	99% (active)	48%	99% (active)	99.6% (active)	40%	99% (active)	97.8% (active)
O=C(NC1CCN(Cc2ccccc2)CC1)c1ccc(I)cc1	40%	59%	68%	46%	62%	49.7%	52%	87% (active)	74.6% (active)	81% (active)	88% (active)	77.2% (active)	60%	49%	74.3% (active)	53%	78% (active)	76.8% (active)
COc1nc2nc(Cl)cc(C)c2c2ccccc12 (tested in a mixture with another compound)	33%	94% (active)	98.1% (active)	11%	91% (active)	65.2%	8%	76% (active)	52.1%	3%	86% (active)	71.8% (active)	5%	94% (active)	78.5% (active)	17%	93% (active)	54.2%
CCCCCCCSCc1nc2ccccc2c(C)[n+]1[O-]	2%	99% (active)	96.7% (active)	3%	98% (active)	95.8% (active)	0%	98% (active)	95.8% (active)	-3%	98% (active)	94.8% (active)	-2%	99% (active)	98% (active)	3%	98% (active)	97.5% (active)
COc1ccc2c(c1)C(Br)CCC(Br)C2=O (configuration not stated)	-20%	2%	47.6%	-48%	-18%	56.2%	-17%	26%	80.3% (active)	13%	39%	33.5%	-36%	51%	88.7% (active)	-20%	34%	91.8% (active)
CCCN(CCC)CC(O)c1ccc2ccc3ccc(Cl)cc3c2c1 (configuration not stated)	20%	98% (active)	99.8% (active)	18%	98% (active)	99.8% (active)	39%	99% (active)	99.8% (active)	29%	98% (active)	99.6% (active)	38%	98% (active)	99.5% (active)	27%	99% (active)	99.8% (active)
Cc1cc2nc(-c3ccccc3[N+](=O)[O-])[nH]c2cc1C	-3%	20%	21.6%	-7%	7%	-0.15%	-6%	61%	41.1%	-3%	-1%	-73.7%	6%	55%	16.3%	2%	56%	3.2%
COc1cccc2c1OC(c1ccc(C#N)cc1)C([N+](=O)[O-])=C2 (configuration not stated)	84% (active)	97% (active)	86.2% (active)	84% (active)	98% (active)	90.8% (active)	87% (active)	98% (active)	87.2% (active)	47%	97% (active)	89.8% (active)	74% (active)	98% (active)	89.8% (active)	92% (active)	98% (active)	83.5% (active)
Cc1[nH]n(C(N)=S)c(=O)c1N=Nc1ccc([N+](=O)[O-])cc1	-19%	35%	91.5% (active)	-4%	27%	51.2%	-4%	66%	88.2% (active)	-13%	33%	7.5%	-12%	54%	51.8%	-6%	48%	93.4% (active)
Cc1c2[nH]c3ccc(Br)cc3c2c(C)c2[nH]ccc(=O)c12	-5%	72% (active)	98.9% (active)	-8%	59%	98.7% (active)	-17%	28%	99% (active)	-26%	57%	97% (active)	2%	81% (active)	98.3% (active)	-11%	96% (active)	96.8% (active)
O=C1OC(c2ccccc2)(c2ccc(-c3ccc(O)cc3)cc2)c2ccccc21 (configuration not stated)	6%	95% (active)	95.6% (active)	3%	97% (active)	97.6% (active)	-1%	97% (active)	96.8% (active)	6%	96% (active)	95.3% (active)	8%	96% (active)	95.8% (active)	7%	96% (active)	96.7% (active)
Nc1c(/C=C/c2cc3ccc(C4=NCCN4)cc3[nH]2)[nH]c2cc(C3=NCCN3)ccc12	78% (active)	97% (active)	89.3% (active)	41%	96% (active)	89% (active)	36%	94% (active)	89.2% (active)	47%	94% (active)	89.5% (active)	42%	92% (active)	86.5% (active)	36%	96% (active)	90.5% (active)
CCCC(=O)C1=C(O)C(Cc2c(O)c(C)c(O)c(C(=O)CCC)c2O)=C(O)C(C)(C)C1=O	-1%	52%	98.2% (active)	4%	34%	92.9% (active)	6%	56%	98.5% (active)	-4%	83% (active)	99.1% (active)	-1%	92% (active)	98.3% (active)	7%	66%	99% (active)
O=C(CCCN1CCC2(CC1)CC(c1ccccc1)OC2=O)c1ccc(F)cc1 (configuration not stated)	48%	76% (active)	86.3% (active)	33%	65%	87.9% (active)	44%	87% (active)	94.7% (active)	41%	84% (active)	89.8% (active)	39%	90% (active)	95.2% (active)	34%	63%	95.9% (active)
CCCCCCCCCCCCCC1OC(=O)C(C)=C1C(=O)O (configuration not stated)	-10%	50%	72.6% (active)	-7%	73% (active)	26.9%	-2%	60%	47.5%	-65%	59%	10.6%	-17%	-25%	27.4%	-10%	74% (active)	61.9%
Cc1nc2ccc(N=Nc3c(O)ccc4ccccc34)cc2[nH]1	-6%	30%	85.3% (active)	-7%	20%	77.1% (active)	11%	35%	91.7% (active)	-12%	17%	72.3% (active)	-4%	77% (active)	86.2% (active)	-33%	66%	82.5% (active)
